The structures appear in SMILES notation.

This test can be described thus: adipocyte viability effects, profiling panel, cell-based, 3T3-L1 adipocytes, calcein-AM fluorescence, 48 h, basal (AID 1163). Also: test concentration not given here. As to conditions: 3T3-L1 adipocytes viability, higher = more signal.
Regarding `CC(=O)NCCCC[C@@H]1NC(=O)[C@@H]2C[C@H](C(=O)NCCCCCNC(=O)CS)[C@H](c3cccc(OCCO)c3)N2C1=O`, the z-score was 0.767.
For `COc1ccccc1CN1C(=O)c2ccccc2[C@@]2(Cc3ccccc3N(CC(C)C)C2=O)[C@@H]1c1ccc(CO)cc1` the value was 0.444; for `CC(CO)N1C(=O)[C@@H]2C3C(=O)OCCC/C=C\[C@H]3OC23C=CCN(C(C)(C)C)C(=O)[C@@H]13` (stereo partly drawn), -0.557; for `CC1(C)[C@@H]2CC(C(O)C3C=CC4C(=O)N(Cc5ccccc5)C(=O)C4N3n3cnnc3)=C[C@H]1C2` (stereo partly drawn), -0.622.
Take `O=C1C[C@@](C(=O)NC2CC2)(c2ccc([N+](=O)[O-])cc2)[C@@H](c2ccc(CO)cc2I)N1C1CCCCC1`: the z-score was -0.536.
For `NC(=O)NCC#Cc1ccc2c(c1)[C@]1(C(=O)N2)[C@H](C(=O)Nc2nc3ccccc3s2)[C@H]2C(=O)O[C@H](c3ccccc3)[C@H](c3ccccc3)N2[C@@H]1c1ccccc1OCCO` the value was 2.01; for `O=C1c2ccccc2[C@](Cc2ccccc2I)(C(=O)NCC(F)(F)F)[C@H](c2ccc(CO)cc2)N1Cc1ccccc1Cl`, 0.46.
With `CCC[C@@H]1C[C@@]1(CCC)[C@@H](NS(=O)(=O)c1cccc2cccnc12)c1ccc(Cl)cc1`, the z-score is -1.13.
`CCCC[C@@H]1C[C@H]1[C@@H](NC(=O)c1ccco1)c1ccc(-c2ccccc2)cc1`: the z-score is 0.222.
As for `Cc1ccc(S[C@]2(C(=O)NCCCN(C)C)CC(=O)N(Cc3cc(C(F)(F)F)cc(C(F)(F)F)c3)[C@@H]2c2ccc(CO)cc2)cc1`, the z-score is 0.374.
In the case of `C=C[C@@H](COC(=O)OC(C)(C)C)N(Cc1ccc(OC)cc1)S(=O)(=O)c1ccc(Br)cc1`, the z-score is 0.332.
To `COCCOC(=O)N1C(=O)[C@@]2(c3cc(C#CCC(C(=O)OC)C(=O)OC)ccc31)[C@H](C(=O)N1CCN(c3ncccn3)CC1)[C@H]1C(=O)O[C@H](c3ccccc3)[C@H](c3ccccc3)N1[C@@H]2c1ccccc1OCCO` belongs 0.462.
To `CN1C(=O)C2C=CC(C(O)c3ccccc3)N(N(c3ccccc3)c3ccccc3)C2C1=O` (stereo not drawn) belongs -0.669.
To `COc1ccc([Si](C)(C)[C@H]2[C@H](CC(=O)N3Cc4ccccc4C[C@H]3CO)O[C@@]3(C(=O)N(Cc4cccc(N5CCC5=O)c4)c4ccccc43)[C@@H]2C)cc1` belongs 0.441; to `C=CCC(OC(C)=O)[C@@H]1[C@@H](N(Cc2ccc(-c3cccc(C(F)(F)F)c3)o2)C(=O)c2ccc(C)cc2)c2cc(OCCCO)ccc2N1C(=O)Cc1ccc2ccccc2c1` (stereo partly drawn), 0.9; to `Oc1ccc2cc[n+](Cc3sc4ccccc4c3Cl)cc2c1`, 0.552.
Take `COC(=O)C(CC#Cc1ccc2c(c1)[C@]1(C(=O)N2)[C@H](c2ccc(OCCO)cc2)N2[C@H](c3ccccc3)[C@H](c3ccccc3)OC(=O)[C@H]2[C@@H]1C(=O)N1CCc2cc(OC)c(OC)cc2C1)C(=O)OC`: the z-score was 1.16.
For the compound `COc1ccc(CCNC(=O)[C@@]2(Sc3ccc(C)cc3)CC(=O)N(C(C)C)[C@@H]2c2ccc(CO)cc2I)cc1`, the z-score is 0.345.
To `CN(C)CCCC[C@@H]1NC(=O)[C@@H]2C[C@H](C(=O)NCCCCCCN)[C@H](c3cccc(OCCO)c3)N2C1=O` belongs 1.24; to `C=CCN1C(=O)[C@]2(O[C@H](CCn3cc([C@H](O)c4ccccc4)nn3)[C@@H]([Si](C)(C)c3ccc(OC)cc3)[C@@H]2C)c2ccccc21`, 0.76; to `COC(=O)C(CC#Cc1ccc2c(c1)[C@]1(C(=O)N2)[C@H](C(=O)Nc2nc3ccccc3s2)[C@H]2C(=O)O[C@H](c3ccccc3)[C@H](c3ccccc3)N2[C@@H]1c1ccc(O)cc1)C(=O)OC`, 0.823.
As for `COc1cc2c(cc1O)C(c1cccs1)N(C)CC2` (stereo not drawn), the z-score is -0.344.
To `C=CC[C@]1(C(=O)NCc2ccccc2)N=C(c2ccc(OCCCO)cc2)O[C@H]1c1ccccc1N=[N+]=[N-]` belongs 0.514.
With `O=C(c1ccccc1)N1Cc2ccccc2C[C@@]2(COC(c3ccc(OCCCO)cc3)=N2)C1=O`, the z-score was 0.697.
To `C=C[C@H](C)[C@@H](OC(=O)Nc1ccc(OC)cc1)c1ccc(O)c2ccccc12` belongs 0.323.
With `CCC(CC)C(O)C1C=CC2C(=O)NC(=O)C2N1Nc1ccc(Cl)cc1Cl` (stereo not drawn), the z-score was -0.326.
For `COc1ccc(C#Cc2ccc3c(c2)[C@]2(C(=O)N3)[C@H](c3ccccc3OCCO)N3[C@H](c4ccccc4)[C@H](c4ccccc4)OC(=O)[C@H]3[C@@H]2C(=O)Nc2nc3ccccc3s2)cc1` the value was 0.453; for `O=C(CS)NCCCCCCNC(=O)[C@@H]1C[C@@H]2C(=O)N[C@@H](Cc3ccccc3)C(=O)N2[C@@H]1c1cccc(OCCO)c1`, 0.363.
